Data as given in PubChem BioAssay (NCATS).
Inconclusive results are not listed. Active and inactive are the calls of the source. Unless noted, calls come from the whole dose curve; as a rule, active = well fitted curve in the direction sought with a large enough effect; inconclusive = small, poorly fitted or top-dose-only effect, or another doubt; inactive = no such curve, though single readings can be large; an effect the other way counts as inactive or inconclusive.

Experiments:
[1] = AP1 Signaling Pathway (AID 357; active = well fitted curve in either direction with a large enough effect, not every such curve was filed as active; note: % is set by controls: 0 for no effect and ±100 for the full control effect); settings: ME-180 AP-1-bla reporter, EGF-induced, beta-lactamase ratio, 5 h; at 7.69 µM (top of the series) unless noted
How it was run: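 Titration-series screen for positive or negative modulators of EC50 EGF-induced signaling in ME-180 cells carrying an AP-1-driven beta-lactamase reporter. After 5 hours at 37 degrees Celsius, CCF4 460nm/530nm emission ratio gave %Activity; AC50 values derived.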

[2] = target: Cytochrome P450 1A2 (Homo sapiens) (UniProt P05177); assay: p450-cyp1a2 (AID 410; calls by dose curve;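 note: -100% = full effect of reference inhibitor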)
Sequence of Cytochrome P450 1A2 (Homo sapiens) (P05177 whole entry, looked up): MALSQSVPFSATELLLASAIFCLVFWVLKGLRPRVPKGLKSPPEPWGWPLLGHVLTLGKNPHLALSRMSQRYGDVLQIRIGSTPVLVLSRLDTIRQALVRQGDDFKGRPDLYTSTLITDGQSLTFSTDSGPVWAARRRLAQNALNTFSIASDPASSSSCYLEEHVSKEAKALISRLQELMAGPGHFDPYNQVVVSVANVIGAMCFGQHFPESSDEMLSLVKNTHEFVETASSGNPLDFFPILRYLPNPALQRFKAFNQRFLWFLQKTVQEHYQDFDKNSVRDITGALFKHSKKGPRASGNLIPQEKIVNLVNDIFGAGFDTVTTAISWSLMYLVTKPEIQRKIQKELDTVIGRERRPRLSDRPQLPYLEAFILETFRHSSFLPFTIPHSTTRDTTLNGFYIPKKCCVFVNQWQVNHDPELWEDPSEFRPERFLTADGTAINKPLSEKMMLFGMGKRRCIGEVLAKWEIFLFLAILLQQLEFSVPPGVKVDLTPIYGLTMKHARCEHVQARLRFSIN
How it was run: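 20nM CYP1A2 with 100uM Luciferin-ME (at Km) in 100mM KPO4; compound preincubated 10 min, NADPH regeneration added, 60 min at room temperature. Luciferin quantified by luminescence after detection reagent; normalized to 57 uM furafylline.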

[3] = Stat Signaling Pathway (AID 446; active = well fitted curve in either direction with a large enough effect, not every such curve was filed as active;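 note: ME-180 cervical cancer cells given 40 pM IL-6 alongside compound; SIE-controlled beta-lactamase reporter measured as 460/530 nm FRET emission ratio; % is set by controls: 0 for no effect and ±100 for the full control effect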)
How it was run: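 ME-180 SIE-bla cells; overnight plating; cpd + IL-6 40 pM, 5 h, 37 C; LiveBLAzer 2.5 h RT; 460/530 nm emission ratio. Normalized to 300 pM IL-6 and 125 nM JAK inhibitor controls.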

[4] = target: Glucocorticoid receptor (Homo sapiens) (UniProt P04150); assay: GR-GFP Redistribution (AID 450;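 active = compounds whose dose series gives a full or clear partial fitted curve of increased nuclear translocation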; note: potency is the fitted concentration of half-maximal effect); settings: U2OS GR-GFP nuclear translocation, laser cytometry, 2 h
Sequence of Glucocorticoid receptor (Homo sapiens) (P04150 whole entry, looked up, the tested form may be a part): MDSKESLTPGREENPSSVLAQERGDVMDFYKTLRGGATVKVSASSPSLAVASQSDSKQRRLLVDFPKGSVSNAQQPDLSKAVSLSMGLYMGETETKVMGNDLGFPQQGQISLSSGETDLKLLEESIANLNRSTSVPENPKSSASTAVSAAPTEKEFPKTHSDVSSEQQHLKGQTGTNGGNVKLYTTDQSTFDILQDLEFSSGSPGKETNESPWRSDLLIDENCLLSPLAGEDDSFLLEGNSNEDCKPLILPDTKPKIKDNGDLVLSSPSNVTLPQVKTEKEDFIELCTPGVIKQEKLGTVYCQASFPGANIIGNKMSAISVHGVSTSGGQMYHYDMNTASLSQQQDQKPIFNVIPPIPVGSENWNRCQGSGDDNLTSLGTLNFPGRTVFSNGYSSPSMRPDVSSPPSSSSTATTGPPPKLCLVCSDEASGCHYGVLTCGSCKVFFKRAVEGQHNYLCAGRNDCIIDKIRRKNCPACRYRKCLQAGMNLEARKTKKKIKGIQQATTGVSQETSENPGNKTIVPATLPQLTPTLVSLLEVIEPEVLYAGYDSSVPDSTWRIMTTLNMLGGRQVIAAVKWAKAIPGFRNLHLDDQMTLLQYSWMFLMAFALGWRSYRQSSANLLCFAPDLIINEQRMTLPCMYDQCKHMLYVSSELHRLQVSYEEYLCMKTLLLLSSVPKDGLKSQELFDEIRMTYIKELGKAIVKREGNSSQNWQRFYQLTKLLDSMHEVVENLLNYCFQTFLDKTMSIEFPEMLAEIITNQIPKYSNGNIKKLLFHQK

[5] = target: Glucocorticoid receptor (Homo sapiens) (UniProt P04150); assay: GR-EFC Redistribution (AID 451; calls by dose curve; note: potency is the fitted concentration of half-maximal effect); settings: CHO-K1 GR-EFC translocation, beta-gal luminescence, 2 h
How it was run: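 CHO-K1 cells expressing nuclear EA and GR-ED fragments of b-gal; compounds titrated up to 46 uM final, 2 h at 37 C. GR nuclear translocation read as complemented b-gal luminescence after 1 h RT detection.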

[6] = target: Mitogen-activated protein kinase 10 (Mus musculus) (UniProt Q61831); assay: JNK3 AlphaScreen Assay (AID 530; active = well fitted curve in either direction with a large enough effect, not every such curve was filed as active;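 note: kinase came from lysate of stimulated human HepG2 cells; signal reports phosphorylation of biotinylated GST-cJun 1-79 at Ser73 with 10 µM ATP; % is set by controls: 0 for no effect and ±100 for the full control effect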)
How it was run: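 Pre-activated (IL-1β/TNFα) JNK3 in HepG2 lysates phosphorylates biotin-GST-cJun(1-79), 10 uM ATP; anti-phospho-cJun(Ser73) AlphaScreen read at room temperature, pH 7.6 Tris buffer. Compounds pre-incubated 15 min as titrations.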

[7] = target: 3',5'-cyclic-AMP phosphodiesterase 4B (Homo sapiens) (UniProt Q07343); assay: qHTS Assay for Inhibitors of PDE-IV (AID 607; active = well fitted activation curve with a large enough effect in the main read-out, with a control signal flat, not every such curve was filed as active; note: % of control where 0% means no effect)
Sequence of 3',5'-cyclic-AMP phosphodiesterase 4B (Homo sapiens) (Q07343 whole entry, looked up): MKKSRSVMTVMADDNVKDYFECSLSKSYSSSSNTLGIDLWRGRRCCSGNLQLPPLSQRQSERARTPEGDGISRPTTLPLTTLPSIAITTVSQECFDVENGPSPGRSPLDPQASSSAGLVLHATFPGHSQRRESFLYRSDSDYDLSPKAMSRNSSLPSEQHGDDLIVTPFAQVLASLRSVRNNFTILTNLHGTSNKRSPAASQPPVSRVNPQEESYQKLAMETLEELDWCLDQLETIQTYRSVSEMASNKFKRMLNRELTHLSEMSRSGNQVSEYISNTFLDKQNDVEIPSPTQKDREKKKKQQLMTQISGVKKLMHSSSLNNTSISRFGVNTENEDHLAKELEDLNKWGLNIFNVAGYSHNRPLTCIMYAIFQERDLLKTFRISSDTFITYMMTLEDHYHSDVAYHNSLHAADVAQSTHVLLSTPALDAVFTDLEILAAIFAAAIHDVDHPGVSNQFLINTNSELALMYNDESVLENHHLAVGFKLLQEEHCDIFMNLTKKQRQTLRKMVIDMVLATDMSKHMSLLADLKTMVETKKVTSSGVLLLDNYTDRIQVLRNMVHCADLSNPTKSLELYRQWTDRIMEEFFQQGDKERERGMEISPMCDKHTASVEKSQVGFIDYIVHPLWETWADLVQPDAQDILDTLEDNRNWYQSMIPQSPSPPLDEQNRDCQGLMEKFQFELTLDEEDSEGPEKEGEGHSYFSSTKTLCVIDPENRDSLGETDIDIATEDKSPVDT
How it was run: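 ACTOne HEK293 cells carry a modified cAMP-gated CNG channel and express endogenous PDE4; plated 1000 cells/well, compounds up to 22.9 uM final. Membrane-potential dye fluorescence (ex 535/em 590) was read; parental cells received 10 uM forskolin + 100 uM RO 20-1724.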

[8] = target: Guanine nucleotide-binding protein G(i) subunit alpha-1 (Homo sapiens) (UniProt P63096); assay: qHTS Assay for Inhibitors of RGS12 GoLoco Motif Activity (Green Fluorophore) (AID 879);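 note: 0% = labeled peptide with Gαi1 and full inhibition = labeled peptide alone without protein; negative values mean loss of peptide binding seen as reduced polarization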
Sequence of Guanine nucleotide-binding protein G(i) subunit alpha-1 (Homo sapiens) (P63096 whole entry, looked up): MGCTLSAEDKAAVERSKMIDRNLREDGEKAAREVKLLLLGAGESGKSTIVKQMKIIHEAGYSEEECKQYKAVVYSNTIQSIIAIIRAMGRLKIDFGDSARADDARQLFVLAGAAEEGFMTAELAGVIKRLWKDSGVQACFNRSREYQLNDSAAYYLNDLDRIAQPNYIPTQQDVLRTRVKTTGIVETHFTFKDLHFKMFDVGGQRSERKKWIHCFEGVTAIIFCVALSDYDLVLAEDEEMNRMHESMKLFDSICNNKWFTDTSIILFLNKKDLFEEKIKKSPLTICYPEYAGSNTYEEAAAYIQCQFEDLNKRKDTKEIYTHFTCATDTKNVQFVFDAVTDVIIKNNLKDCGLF
How it was run: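 Fluorescence polarization assay: 50 nM Gαi1 with 10 nM FITC-labeled RGS12 GoLoco peptide in 10 mM Tris pH 7.5, 150 mM NaCl, 0.1 mM GDP, 0.05% NP40, 10 min at room temperature with compound.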

[9] = target: Cytochrome P450 3A4 (Homo sapiens) (UniProt P08684); assay: qHTS Assay for Inhibitors and Substrates of Cytochrome P450 3A4 (AID 884); note: % is set by controls: 0 for no effect and ±100 for the full control effect; nearly all actives have a fitted effect of over 50% in size
How it was run: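 20 nM human CYP3A4 with 25 uM Luciferin-PPXE (at KM) in 200 mM KPO4, preincubated 10 min with compound; NADPH regeneration started a 60 min RT reaction. Luciferin detected by luminescence, normalized to 57 uM ketoconazole as full inhibition.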

[10] = qHTS Assay for Identification of Small Molecule Agonists for Hypoxia Response Element Signaling Pathway (AID 914; active = well fitted activation curve with a large enough effect in the signal ratio, with a control signal flat, not every such curve was filed as active; the % refers to the signal ratio; note: % of control where 0% means no effect); settings: ME-180 (cervical carcinoma) HRE-bla reporter, beta-lactamase ratio, CoCl2, 17 h; activation: stronger effect = higher value
How it was run: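 In Opti-MEM containing 0.5% dialyzed FBS and 10 mM HEPES, ME-180 HRE-bla cells received a compound titration and EC50 CoCl2. They were incubated 17 hours, then CCF4-loaded 2.5 hours at room temperature before ratio reading.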

[11] = qHTS Assay for Identification of Small Molecule Agonists for Thrombopoietin (TPO) Signaling Pathway (AID 917); note: % is set by controls: 0 for no effect and ±100 for the full control effect
How it was run: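 Reporter: GpIIb promoter–luciferase in murine Ba/F3 expressing human TPO receptor. Pre-starved of IL-3 overnight; compounds with 26 pM TPO, 24 hrs, 37 C/5% CO2; luminescence read.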

[12] = target: Muscarinic acetylcholine receptor M1 (Rattus norvegicus) (UniProt P08482); assay: qHTS Assay for Antagonists of Acetylcholine Muscarinic M1 Receptor: Measurement of IP-One Response (AID 944); note: nearly all actives have a fitted effect of over 75% in size
Sequence of Muscarinic acetylcholine receptor M1 (Rattus norvegicus) (P08482 whole entry, looked up): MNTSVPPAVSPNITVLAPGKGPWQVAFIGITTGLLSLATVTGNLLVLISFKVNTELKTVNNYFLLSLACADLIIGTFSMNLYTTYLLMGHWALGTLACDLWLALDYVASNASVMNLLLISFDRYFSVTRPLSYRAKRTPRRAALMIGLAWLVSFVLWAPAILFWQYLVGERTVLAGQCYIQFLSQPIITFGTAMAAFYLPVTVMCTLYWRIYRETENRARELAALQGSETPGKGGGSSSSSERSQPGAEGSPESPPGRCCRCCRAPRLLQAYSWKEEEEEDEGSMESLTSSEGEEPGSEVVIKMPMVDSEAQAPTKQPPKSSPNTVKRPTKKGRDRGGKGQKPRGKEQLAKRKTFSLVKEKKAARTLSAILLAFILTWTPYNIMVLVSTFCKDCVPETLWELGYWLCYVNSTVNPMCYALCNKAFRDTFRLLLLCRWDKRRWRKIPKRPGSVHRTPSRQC
How it was run: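 CHO cells stably expressing rat M1, pretreated 10 min with compound, then stimulated 30 min with carbachol at EC80 (200 nM) in LiCl-containing buffer pH 7.4; IP1 accumulation read by HTRF competition (665/620 nm).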

[13] = target: Pyruvate kinase (Leishmania mexicana) (UniProt Q27686); assay: qHTS Validation Assay for Inhibitors of Leishmania Mexicana Pyruvate Kinase (AID 945);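 note: 0% = DMSO only neutral control wells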
Sequence of Pyruvate kinase (Leishmania mexicana) (Q27686 2-499 E452W): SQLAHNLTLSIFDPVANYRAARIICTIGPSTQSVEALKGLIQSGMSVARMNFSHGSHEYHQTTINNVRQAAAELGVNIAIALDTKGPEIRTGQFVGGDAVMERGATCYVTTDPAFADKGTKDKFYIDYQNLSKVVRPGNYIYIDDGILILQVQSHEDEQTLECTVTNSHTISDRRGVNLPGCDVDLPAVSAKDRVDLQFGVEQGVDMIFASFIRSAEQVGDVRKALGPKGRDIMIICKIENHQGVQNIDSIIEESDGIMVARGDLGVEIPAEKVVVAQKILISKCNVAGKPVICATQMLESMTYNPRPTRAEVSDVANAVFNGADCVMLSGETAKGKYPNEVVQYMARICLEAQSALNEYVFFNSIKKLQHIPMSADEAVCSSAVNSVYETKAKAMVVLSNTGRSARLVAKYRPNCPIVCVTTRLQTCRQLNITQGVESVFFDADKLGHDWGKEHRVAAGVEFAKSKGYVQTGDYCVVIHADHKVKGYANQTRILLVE
How it was run: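 An endpoint luciferase assay: 0.2 nM LmPYK E451W turns over 0.5 mM PEP with 0.1 mM ADP for 1 h at room temperature, pH 7.2, before PKLight addition. Values are normalized to DMSO-only wells.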

[14] = target: Pyruvate kinase PKM (Homo sapiens) (UniProt P14618); assay: qHTS Assay for Activators of Human Muscle Pyruvate Kinase (AID 954; active = well fitted curve in the direction sought with a large enough effect, not every such curve was filed as active;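 note: 0% = uninhibited enzyme and -100% = no enzyme or full thiadiazolimine inhibition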)
Sequence of Pyruvate kinase PKM (Homo sapiens) (P14618 whole entry, looked up): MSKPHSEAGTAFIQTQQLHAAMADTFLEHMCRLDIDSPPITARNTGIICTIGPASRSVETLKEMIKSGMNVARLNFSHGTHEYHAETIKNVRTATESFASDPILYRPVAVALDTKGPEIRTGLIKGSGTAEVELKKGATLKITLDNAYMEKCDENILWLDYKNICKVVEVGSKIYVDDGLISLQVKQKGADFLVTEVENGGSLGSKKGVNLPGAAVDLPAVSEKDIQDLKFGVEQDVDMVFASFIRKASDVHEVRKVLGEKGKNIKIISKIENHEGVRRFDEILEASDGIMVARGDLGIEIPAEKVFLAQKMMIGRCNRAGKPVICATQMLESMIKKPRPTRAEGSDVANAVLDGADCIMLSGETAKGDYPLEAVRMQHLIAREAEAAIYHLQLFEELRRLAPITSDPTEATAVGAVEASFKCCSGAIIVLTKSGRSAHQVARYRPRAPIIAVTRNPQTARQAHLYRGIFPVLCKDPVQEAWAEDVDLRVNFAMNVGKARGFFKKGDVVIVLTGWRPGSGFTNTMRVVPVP
How it was run: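 Luminescence from a luciferase ATP-detection/stop reagent reported PKM2 activity. Reactions contained 0.1 nM purified human enzyme, 0.5 mM PEP, 0.1 mM ADP and 7 mM MgCl2 at pH 7.2, run 1 h at RT.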

[15] = target: Alpha-galactosidase A (Homo sapiens) (UniProt P06280); assay: Counterscreen for Glucocerebrosidase Inhibitors: qHTS Assay for Human alpha-Galactosidase at pH 4.5 (AID 992); note: 0% is about no effect
Sequence of Alpha-galactosidase A (Homo sapiens) (P06280 whole entry, looked up): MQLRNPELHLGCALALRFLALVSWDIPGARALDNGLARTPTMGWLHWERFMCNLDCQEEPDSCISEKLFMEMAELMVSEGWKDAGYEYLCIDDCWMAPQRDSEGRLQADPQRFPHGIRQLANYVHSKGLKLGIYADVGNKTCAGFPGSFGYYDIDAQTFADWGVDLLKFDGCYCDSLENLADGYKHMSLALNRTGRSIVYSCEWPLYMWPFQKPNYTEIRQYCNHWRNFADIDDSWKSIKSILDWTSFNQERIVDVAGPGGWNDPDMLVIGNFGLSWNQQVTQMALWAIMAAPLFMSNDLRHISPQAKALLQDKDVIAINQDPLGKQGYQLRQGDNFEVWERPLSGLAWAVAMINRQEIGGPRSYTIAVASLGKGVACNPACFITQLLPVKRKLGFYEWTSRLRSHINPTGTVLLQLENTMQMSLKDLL
How it was run: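 Enzyme at 2 nM final was combined with compound (0.7 nM to 77 uM) and 80 uM 4-methylumbelliferyl alpha-D-galactopyranoside in 50 mM citric acid, 0.005% Tween-20, pH 4.5. After 20 min at room temperature, fluorescence was read (Ex 365/Em 440 nm); AC50 came from Hill fits.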

[16] = target: alpha-glucosidase (Oryza sativa, rice) (UniProt Q653V4); assay: Counterscreen for Glucocerebrosidase Inhibitors: qHTS Assay for Rice alpha-Glucosidase at pH 5.0 (AID 997);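 note: 0% = full activity with enzyme and -100% = basal without enzyme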
How it was run: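 Rice alpha-glucosidase (4 nM final) with 400 uM 4-methylumbelliferyl-alpha-D-glucopyranoside in citrate buffer pH 5.0, 20 min at room temperature, stopped at pH 10; fluorescence 365/440 nm, compounds 0.7 nM–77 uM, AC50 from Hill fits.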

[17] = target: DNA repair nuclease/redox regulator APEX1 (Homo sapiens) (UniProt P27695); assay: qHTS Validation Assay for Inhibitors of the Human Apurinic/apyrimidinic Endonuclease 1 (APE1) (AID 1705)
Sequence of DNA repair nuclease/redox regulator APEX1 (Homo sapiens) (P27695 whole entry, looked up): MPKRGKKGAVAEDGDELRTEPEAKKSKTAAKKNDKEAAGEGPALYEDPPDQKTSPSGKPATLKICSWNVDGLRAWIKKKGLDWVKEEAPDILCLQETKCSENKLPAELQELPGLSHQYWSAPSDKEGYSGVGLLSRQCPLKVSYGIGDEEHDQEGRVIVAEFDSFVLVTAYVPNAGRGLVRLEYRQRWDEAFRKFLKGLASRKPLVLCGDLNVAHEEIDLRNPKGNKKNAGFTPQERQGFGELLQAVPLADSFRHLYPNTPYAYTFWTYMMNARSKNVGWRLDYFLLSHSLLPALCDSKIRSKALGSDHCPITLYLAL
How it was run: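 Activity read as rising fluorescence (598 nm emission, 525 nm excitation) from incision of a TAMRA/BHQ-2 duplex carrying a THF abasic site (50 nM). Compound and enzyme sat 15 min at RT before substrate start; signal change between first and third 60-s reads.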

[18] = Counterscreen for APE1 Inhibitors: Fluorescent Dye Displacement Validation Assay (AID 1707);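 note: plate controls were ThO with dsDNA and no compound for no effect and ThO without dsDNA for full effect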
How it was run: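 Thiazole Orange displacement from dsDNA: 250 nM ThO with 50 nM TAMRA-labelled abasic-site (tetrahydrofuran) duplex in 50 mM Tris-HCl pH7.5, 50mM NaCl, 2 mM MgCl2, 0.01% Tween-20. Loss of endpoint fluorescence (ex 480 nm, em 540 nm) flags DNA binders.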

[19] = qHTS for differential inhibitors of proliferation of Plasmodium falciparum line 7G8 (AID 1815);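 note: parasite growth measured after three days of incubation; plate controls were vehicle wells for no effect and reference inhibitor wells for full effect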

O=S(=O)(O)C1CCNCC1
inactive: activity change, negative = inhibition [1] 5.14% [at 38 µM] | Potency [2] | outcome [3] | Potency [4] > 46 µM | Potency [5] > 46 µM | Potency [6] | Potency [7] | Potency [8] | Potency [9] | activation [10] 1.41% | outcome [11] | Potency [12] | outcome [13] | outcome [14] | outcome [15] | outcome [16] | Potency [17] | outcome [18] | Potency [19]
